Screens (PubChem)
The list is a sample of the results.
aSyn 5UTR act: Activators via SNCA 5'UTR binding, MLPCN; alpha-synuclein 5'UTR reporter, activators screen; activity score, % (tested at 7.5 µM), hits read low; 300,000 tested, 7.1% active; in the data active = activity score below about -60%
Active calls of the source: *.

SMILES | aSyn 5UTR act
Oc1ccccc1-c1cc(-c2ccco2)[nH]n1 | -256.0*
CCOc1cccc(OCCCOc2ccccc2)c1 | -76.3*
CCOC(=O)c1ccc(NC(=O)CSc2nc(SC)ns2)cc1 | -107.1*
Fc1cccc(/C=N/Nc2ccc(Cl)nn2)c1 | -116.0*
CCOc1ccc(-c2cc(CCCC(=O)Nc3cccc(OC)c3)no2)cc1 | 67.5
C/C(=N/OC(=O)CC(C)C)c1cc(-c2ccc(Cl)cc2)no1 | -145.7*
CCOC(=O)N1CCN(C(=O)c2cc(COc3ccc(F)cc3F)on2)CC1 | -65.2*
c1ccc(Sc2cnc3ccccc3n2)cc1 | -168.6*
c1ccc(C2=Nc3ccccc3NC(c3ccccc3)C2)cc1 (stereo not given) | -178.4*
COc1ccc(-c2nn(-c3ccccc3)cc2N)cc1 | -167.3*
CC(=O)c1ccc(NC(=O)Nc2cccc(Cl)c2)cc1 | -82.3*
CCN(CC)Cc1c(O)ccc2c(=O)c(-c3ccccc3)coc12 | -64.3*
CC(=O)Nc1cccc(-c2csc(Nc3ncccn3)n2)c1 | -169.8*
C=CCOc1c(OC)cc(/C=N/Nc2cccc(C(=O)O)c2)c(Br)c1Br | -176.5*
O=C(O)c1ccc(N/N=C/c2ccc(-c3cccc(Cl)c3)o2)cc1 | -113.7*
O=C(Nc1ccc(F)cc1)c1cc2ccccc2o1 | -153.3*
O=C(Nc1ccc2c(c1)OCO2)Nc1ccccn1 | -85.8*
S=C(NNC(=S)Nc1ccccc1)Nc1ccccc1 | -145.3*
O=C(CC1CCCC1)Nc1ccc2c(c1)CCC2 | -112.4*
O=C(NCCc1ccccc1)c1cnc2ccccn2c1=O | -72.6*
Cc1cc(N2CCCC2)ccc1/C=C1\NC(=S)N(C)C1=O | -261.4*
C/C(=N\NC(=O)c1ccccc1)c1nc2ccccc2n1C | 62.3
O=C(Nc1ccc2ncccc2c1)c1cc(Cl)ccc1Cl | -80.3*
COC(=O)c1ccc(COc2ccc(/C=N/N3CCN(C)CC3)cc2)cc1 | -126.7*
O=C(NCC1CCCO1)Nc1ccc(Cl)cc1 (stereo not given) | -73.0*
SMILES | aSyn 5UTR act
Cc1ccc(N=Nc2ccc(O)c3ncccc23)cc1 | 86.2
CC(C)c1ccc(/C=N/NC(=O)c2cccc(Cl)c2)cc1 | -238.4*
Cc1ccc(C(=O)CCNc2ccc(Br)cc2)o1 | -99.3*
Oc1ccccc1C1=Nc2nc3ccccc3n2C(c2ccccc2)C1 (stereo not given) | -213.5*
O=C(NCCc1cccc(Cl)c1)c1cccs1 | -115.2*
N#Cc1ccccc1CSc1nc2ccc(NC(=O)c3ccccc3C(=O)O)cc2s1 | -87.4*
O=C(OCCN1CCOCC1)c1ccc2c(c1)OCCO2 | -93.5*
CC1=Nc2cc(C(=O)NCCCOC(C)C)ccc2Sc2ccc(C)cc21 | 76.6
Nc1c(C(=O)Nc2ccc3c(c2)OCCO3)nnn1Cc1ccc(F)cc1 | -178.8*
O=C(Nc1ccc(Cl)cc1)c1ccc(Br)cc1F | -123.5*
O=C(Cc1ccccc1F)Nc1nc(-c2cccs2)cs1 | -77.8*
O=C(CSc1nnc(-c2cccnc2)o1)Nc1ccc(Cl)cc1 | -62.4*
Cc1ccccc1C(=O)N/N=C/c1ccsc1C | -147.5*
CN(C)C(=O)c1ccc(COc2ccccc2Br)o1 | -165.5*
COc1ccccc1-n1cnc2cc(NCc3ccco3)ccc21 | 53.2
O=C(NCc1ccncc1)Nc1ccc2c(c1)OCO2 | -64.3*
O=C(NCCc1ccc(F)cc1)Nc1ccccc1 | -70.1*
COc1ccc(C2OC3=C(Nc4cc(C)c(C)cc4N3)C2=O)cc1 (stereo not given) | -98.2*
Cc1cc(-c2n[nH]c(=S)o2)c(C)n1-c1ccccc1 | -144.3*
CCCNC(=O)c1ccc2c(=O)c(O)c(-c3ccc(F)cc3)[nH]c2c1 | 80.7
O=C(CCc1ccccc1)c1ccc2c(c1)OCCCO2 | -190.0*
CN(c1ccccc1)c1nc2ccsc2c(=O)s1 | -123.6*
COc1ccccc1C(=O)Nc1ccc(N2CCN(S(C)(=O)=O)CC2)cc1 | -75.6*
NC(=Nc1ccc(Br)cc1)c1ccccc1 | -75.2*
CC(C)c1nnc(NC(=O)c2cc3ccccc3o2)s1 | -135.1*
SMILES | aSyn 5UTR act
Cc1cc(CNC(=O)Cc2c(F)cccc2Cl)nn1C | -71.6*
Cc1ccccc1NC(=O)CSc1nnc(-c2ccccn2)o1 | -77.1*
COc1ccccc1C(=O)Nc1nnc(SCC(=O)NCC2CCCO2)s1 (stereo not given) | -102.1*
CCOc1ccc2nc(/N=C/c3c(C)[nH]n(-c4ccccc4)c3=O)sc2c1 | -144.3*
COc1cccc(N/C(C)=C/C(=O)c2ccc(Br)cc2)c1 | -172.0*
CN1/C(=C\C(=O)c2cccnc2)Sc2ccccc21 | -93.8*
O=C(Nc1ccc(N2CCCCC2)c(Cl)c1)c1ccc2c(c1)OCCO2 | -132.3*
O=C(NCC(c1cccs1)N1CCOCC1)c1ccc(Br)o1 (stereo not given) | -70.5*
COc1ccc2oc(C(=O)C3CC3)c(N)c2c1 | -133.0*
COc1ccc(C(=O)Nc2cc(Cl)ccc2OC(=O)c2ccc(OC)cc2)cc1 | -157.5*
COc1cc(-c2nc3ccccc3s2)ccc1O | -221.7*
CC(=O)c1ccccc1OC(=O)c1ccc(-c2ccccc2)cc1 | -78.4*
O=C(COc1ccccc1F)Nc1ccc2c(c1)OCCO2 | -75.4*
CCCc1ccc(-c2cc(C(=O)NN3CCOCC3)c3ccccc3n2)cc1 | -93.0*
O=[N+]([O-])c1cccc(-c2cn(-c3ccccc3)c(=S)[nH]2)c1 | -178.8*
CCCCOc1ccc(C(=O)Nc2ccc3c(c2)OCO3)cc1 | -92.8*
CC(=O)Nc1cccc(C(=O)/C=C/c2cccs2)c1 | -116.6*
COc1ccc(NC(=O)c2cccc(OS(=O)(=O)N(C)C)c2)cc1 | -115.6*
Cc1cccc(C)c1OCc1cc(C(=O)N2CCN(c3ccc(F)cc3)CC2)no1 | -72.5*
COc1ccc(-c2csc(Nc3cccc(C)n3)n2)cc1C | -216.3*
CCc1ccc2nc(N(CCN(C)C)C(=O)c3ccc4ncsc4c3)sc2c1 | -113.7*
CC1CCc2c(C(=O)NCc3ccccn3)csc2C1 (stereo not given) | -84.0*
Cc1cnc(NC(=O)COc2ccccc2Cl)s1 | 82.0
O=C(Nc1ccc([N+](=O)[O-])cc1)N1CCc2ccccc2C1 | -106.0*
C=CCn1c(C)nc2c(sc3nc4c(cc32)COC(C)(C)C4)c1=O | -130.2*
SMILES | aSyn 5UTR act
C/C(CC(C)C)=N\NC(=O)Nc1ccccc1 | -69.3*
NS(=O)(=O)c1ccc(N/C=C/C(=O)c2ccc(Br)cc2)cc1 | -108.1*
COc1ccc2c(c1)CCc1c(C(=O)NCc3cccnc3)noc1-2 | -90.7*
CCCCOc1ncnc2c1[nH]c1ccc(F)cc12 | -117.6*
O=C(/C=C/c1ccccc1Cl)NC1CCCCC1 | -118.6*
Cc1cccc(-n2ncc3c(NCc4ccco4)ncnc32)c1 | -548.7*
Cc1ccc(/C=N/NC(=O)c2n[nH]c3c2CCCC3)cc1 | 76.9
COC(=O)c1c(-c2cccnc2)csc1NC(=O)c1ccc2c(c1)OCO2 | -76.5*
COc1ccc2c(=O)c3c(=O)n(-c4ccccc4)c(-c4ccco4)nc3oc2c1 | -95.6*
CCN(CC)c1ccc(/C=N/Nc2ccccc2)c(O)c1 | -61.7*
COc1cccc(OCc2nc3ncc(Br)cc3[nH]2)c1 | -77.1*
NS(=O)(=O)c1ccc(CNc2ccc3ccccc3n2)cc1 | -120.1*
CNc1sc(C(=O)c2ccc(F)cc2)c(N)c1-c1nc2ccccc2s1 | -136.8*
O=C(Nc1ccc2c(c1)OCCO2)c1cc(F)c(F)cc1Cl | -194.8*
